Where “and” joins values, the source holds several entries; their conditions need not be identical. Identical values can stand only once. Inconclusive results are not listed. Where a call stands in place of a potency, no number is given. Where a structure was tested more than once in an assay, its records may differ in their call. Calls of active or inactive are those of the source. Unless noted, calls follow the shape of the full dose curve.
Experiments:
[1] = Nuclear factor erythroid 2-related factor 2/antioxidant responsive element (Nrf2/ARE) small molecule agonists: qHTS cell viability counter screen in human keratinocytes (AID 1919968; active = well fitted cell-killing curve with a large enough effect in the repeat runs; also: nearly all actives have a fitted effect of over 55% in size; also: potency is read from the fitted curve at half-maximal effect)
How it was run: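 Parallel cytotoxicity read: KeratinoSens HaCaT cells, compound treatment 23 h, viability by CellTiter-Fluor fluorescence 1 h post-reagent.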

[2] = Nuclear factor erythroid 2-related factor 2/antioxidant responsive element (Nrf2/ARE) small molecule agonists: luciferase reporter gene qHTS assay in human keratinocytes (AID 1919969); also: nearly all actives have a fitted effect of over 35% in size; also: potency is read from the fitted curve at half-maximal effect
[3] = target: Gonadotropin-releasing hormone receptor (Homo sapiens) (UniProt P30968); experiment: Human gonadotropin-releasing hormone receptor (GnRHR) small molecule agonists, calcium flux assay in GnRHR-HEK293 cells (AID 1920063); also: nearly all actives have a fitted effect of over 35% in size; also: potency is read from the fitted curve at half-maximal effect
How it was run: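 Calcium flux, agonist mode, human GnRHR stably integrated in HEK293; dye 1 h at 37 C before compound; Ex/Em=480/540 kinetic read, 3 min; 15 concentrations, triplicate.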

[4] = G protein-coupled receptor (GPCR) small molecule agonists, calcium flux assay: HEK293 wild type cell line counter screen (AID 1920065)
How it was run: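 Non-specific calcium responders were flagged by adding DMSO-dissolved compounds to dye-loaded cells and reading 480/540 nm fluorescence each second for 3 min; ATP served as positive control.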

[5] = p53 small molecule agonists, cell-based qHTS assay with human liver microsomes (AID 1963577)
How it was run: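 Fluorescence of the beta-lactamase reporter in p53RE-bla cells, detected with LiveBLAzer substrate (2 h, room temperature, dark), served as the read-out after 16 h compound exposure at 37 C with human liver microsomes and NADPH, each 0.5 mg/mL final.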

[6] = p53 small molecule agonists, cell-based qHTS assay with rat liver microsomes (AID 1963578)
How it was run: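 Cells carrying a p53 response element–beta-lactamase reporter were plated and rested 5 h, then dosed with compound in DMSO plus rat liver microsomes and NADPH, each at 0.5 mg/mL final. After 16 h at 37 C, LiveBLAzer substrate was added for 2 h.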

[7] = p53 small molecule agonists, cell-based qHTS assay with human liver microsomes: qHTS cell viability counter screen (AID 1963579); also: nearly all actives have a fitted effect of over 45% in size; also: potency is read from the fitted curve at half-maximal effect
How it was run: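 Cytotoxicity counter screen: p53RE-bla, 4,000 cells/well; 5 h settle, 37 C/5% CO2; cpd + HLM 0.5 mg/mL + NADPH 0.5 mg/mL (final); 16 h, 37 C; CellTiter-Glo, 30 min RT, luminescence.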

[8] = p53 small molecule agonists, cell-based qHTS assay with rat liver microsomes: qHTS cell viability counter screen (AID 1963580); also: nearly all actives have a fitted effect of over 45% in size
How it was run: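 Counter screen for cytotoxicity under metabolic activation: rat liver microsomes and NADPH, 0.5 mg/mL final each, added with compounds to p53RE-bla HCT-116 cells; 16 h at 37 C, then ATP luminescence read.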

[9] = p53 small molecule agonists, cell-based qHTS assay: qHTS cell viability counter screen (AID 1963581); also: nearly all actives have a fitted effect of over 45% in size
How it was run: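 Multiplexed with the reporter read, a CellTiter-Glo step (30 min, room temperature) gauges ATP-based viability of HCT-116 p53RE-bla cells after 16 h compound incubation at 37 C.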

[10] = p53 small molecule agonists, cell-based qHTS assay (AID 1963582; active = well fitted activation curve with a large enough effect in the signal ratio in the repeat runs, not every such curve was filed as active; the % refers to the signal ratio)
How it was run: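 Beta-lactamase reporter cells (p53RE-bla) treated with compounds for 16 h at 37 C; FRET substrate, 2 h, room temperature; fluorescence intensity.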

[11] = target: 5-hydroxytryptamine receptor 2A (Homo sapiens) (UniProt P28223); experiment: 5-hydroxytryptamine receptor 2A (HTR2A) small molecule antagonists, cell-based qHTS assay (AID 1963586); also: nearly all actives have a fitted effect of over 45% in size; also: potency is read from the fitted curve at half-maximal effect
How it was run: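 CHO cells stably expressing human HTR2A were plated for 18 h at 37 C, then loaded with calcium dye for 1 h. Compounds were preincubated 5 min at room temperature before DOI (4 nM solution) was added. Kinetic fluorescence was read for 3 min.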

[12] = target: 5-hydroxytryptamine receptor 2A (Homo sapiens) (UniProt P28223); experiment: 5-hydroxytryptamine receptor 2A (HTR2A) small molecule agonists, cell-based qHTS assay (AID 1963587); also: nearly all actives have a fitted effect of over 30% in size; also: potency is read from the fitted curve at half-maximal effect
How it was run: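 HTR2A-CHO cells, plated 18 h at 37 C/5% CO2, dye-loaded 1 h at 37 C; compounds in DMSO added by pin tool (agonist mode). Intracellular calcium flux read as kinetic fluorescence on FDSS over 2 min at 1 s intervals.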

[13] = target: Muscarinic acetylcholine receptor M1 (Homo sapiens) (UniProt P11229); experiment: Cholinergic receptor muscarinic 1 (CHRM1) small molecule antagonists, cell-based qHTS assay (AID 1963588); also: nearly all actives have a fitted effect of over 40% in size; also: potency is read from the fitted curve at half-maximal effect
How it was run: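 Compounds were tested at 15 concentrations in three independent runs. Dye-loaded CHRM1-CHO cells were exposed 5 min at room temperature before stimulation by acetylcholine added at 50nM. Intracellular calcium was read kinetically on FDSS for 3 min.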

[14] = target: Muscarinic acetylcholine receptor M1 (Homo sapiens) (UniProt P11229); experiment: Cholinergic receptor muscarinic 1 (CHRM1) small molecule agonists, cell-based qHTS assay (AID 1963589); also: nearly all actives have a fitted effect of over 35% in size
How it was run: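 qHTS, 15-point titration, 3 independent runs: compounds pin-transferred onto dye-loaded CHRM1-CHO cells (human M1), calcium fluorescence followed every second to detect agonism.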

[15] = cAMP Responsive Elements (CRE) small molecule agonists, cell-based qHTS assay (AID 1963590)
How it was run: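 Quantitative HTS for CRE agonists: HEK 293T CRE-bla cells, overnight plating, 3 h compound incubation at 37 C/5% CO2, then 2 h room-temperature LiveBLAzer B/G FRET substrate loading.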

[16] = cAMP Responsive Elements (CRE) small molecule antagonists, cell-based qHTS assay (AID 1963591; active = well fitted inhibition curve with a large enough effect in the signal ratio in the repeat runs, not every such curve was filed as active; the % refers to the signal ratio)
How it was run: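 Fluorescence intensity from cleaved LiveBLAzer B/G substrate (2 h, room temperature) quantified CRE-bla activity in HEK 293T cells exposed 3 h to compound with 0.25 uM final NKH477.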

[17] = target: Beta-2 adrenergic receptor (Homo sapiens) (UniProt P07550); experiment: Adrenergic beta2 receptor (ADRB2) small molecule antagonists, cell-based qHTS assay (AID 1963592); also: series mostly up to about 92 µM; nearly all actives have a fitted effect of over 50% in size
How it was run: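 Assay format: CHO-ADRB2 cells, 18-20hr seeding at 37C/5% CO2, then compound plus 1nM isoproterenol agonist mix for 0.5hr RT. Homogeneous time-resolved fluorescence cAMP detection after 1hr, expressed as 665/615 nm ratio.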

[18] = target: Beta-2 adrenergic receptor (Homo sapiens) (UniProt P07550); experiment: Adrenergic beta2 receptor (ADRB2) small molecule agonists, cell-based qHTS assay (AID 1963593);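 also: CHO cells stably overexpressing human ADRB2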
How it was run: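 CHO cells stably over-expressing ADRB2 were plated overnight at 37C, then dosed with compounds plus a stimulation mix containing 100uM IBMX and 25uM Ro-20-1724 for 0.5hr at room temperature. cAMP was measured by HTRF competition, 1hr.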

[19] = target: D(2) dopamine receptor (Homo sapiens) (UniProt P14416); experiment: Dopamine D2 receptor (DRD2) small molecule agonists, cell-based qHTS assay (AID 1963594); also: nearly all actives have a fitted effect of over 35% in size
How it was run: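 HEK293 cells stably expressing DRD2 were cultured 24 h at 37 C, then given Ro20-1724 (0.1 mM final) and compounds for 10 min at room temperature. NKH477 (200nM) was then added for 30 min. cAMP was read by HTRF.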

[20] = target: D(2) dopamine receptor (Homo sapiens) (UniProt P14416); experiment: Dopamine D2 receptor (DRD2) small molecule antagonists, cell-based qHTS assay (AID 1963595; active = well fitted inhibition curve with a large enough effect in the signal ratio in the repeat runs, with a control signal flat; the % refers to the signal ratio)
How it was run: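 In this cell-based antagonist screen, compounds act for 10 min at room temperature before a 30 min challenge with 12 nM quinpirole and 200 nM NKH477. cAMP is quantified by HTRF competition in DRD2-HEK293 cells containing 0.1 mM Ro20-1724.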

Chain of D(2) dopamine receptor (Homo sapiens) (P14416 whole entry, looked up): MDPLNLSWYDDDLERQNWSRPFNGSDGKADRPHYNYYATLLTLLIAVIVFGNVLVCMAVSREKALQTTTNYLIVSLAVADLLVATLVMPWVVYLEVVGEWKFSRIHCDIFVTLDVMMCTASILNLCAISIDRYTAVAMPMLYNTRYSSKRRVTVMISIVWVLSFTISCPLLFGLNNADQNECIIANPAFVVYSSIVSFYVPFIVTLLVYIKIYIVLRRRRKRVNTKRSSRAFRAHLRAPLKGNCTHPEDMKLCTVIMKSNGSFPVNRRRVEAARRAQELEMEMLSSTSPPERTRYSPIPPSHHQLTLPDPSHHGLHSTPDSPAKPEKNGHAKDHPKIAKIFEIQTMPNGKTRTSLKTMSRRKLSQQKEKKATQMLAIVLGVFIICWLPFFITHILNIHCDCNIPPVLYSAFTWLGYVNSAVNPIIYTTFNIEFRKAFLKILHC
Chain of Gonadotropin-releasing hormone receptor (Homo sapiens) (P30968 whole entry, looked up): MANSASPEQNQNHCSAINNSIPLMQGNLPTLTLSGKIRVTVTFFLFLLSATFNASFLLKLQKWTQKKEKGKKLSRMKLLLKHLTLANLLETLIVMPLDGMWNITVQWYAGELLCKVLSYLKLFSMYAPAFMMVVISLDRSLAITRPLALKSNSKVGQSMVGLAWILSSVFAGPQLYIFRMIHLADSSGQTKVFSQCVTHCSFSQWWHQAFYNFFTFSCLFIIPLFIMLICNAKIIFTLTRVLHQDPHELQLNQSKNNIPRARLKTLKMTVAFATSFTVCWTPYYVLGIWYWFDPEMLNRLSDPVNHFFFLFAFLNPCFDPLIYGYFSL
Chain of Beta-2 adrenergic receptor (Homo sapiens) (P07550 whole entry, looked up): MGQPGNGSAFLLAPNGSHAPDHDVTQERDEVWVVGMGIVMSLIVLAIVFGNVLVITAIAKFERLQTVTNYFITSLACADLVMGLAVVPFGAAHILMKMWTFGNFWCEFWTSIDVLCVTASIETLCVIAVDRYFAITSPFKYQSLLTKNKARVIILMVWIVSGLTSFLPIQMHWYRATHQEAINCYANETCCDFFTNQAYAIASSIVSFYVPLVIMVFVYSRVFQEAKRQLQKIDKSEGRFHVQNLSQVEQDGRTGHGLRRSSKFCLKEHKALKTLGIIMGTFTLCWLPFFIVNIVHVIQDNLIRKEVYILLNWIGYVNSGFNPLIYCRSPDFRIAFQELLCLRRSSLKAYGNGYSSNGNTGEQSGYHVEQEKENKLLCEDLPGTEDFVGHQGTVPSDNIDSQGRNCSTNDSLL
Chain of 5-hydroxytryptamine receptor 2A (Homo sapiens) (P28223 whole entry, looked up): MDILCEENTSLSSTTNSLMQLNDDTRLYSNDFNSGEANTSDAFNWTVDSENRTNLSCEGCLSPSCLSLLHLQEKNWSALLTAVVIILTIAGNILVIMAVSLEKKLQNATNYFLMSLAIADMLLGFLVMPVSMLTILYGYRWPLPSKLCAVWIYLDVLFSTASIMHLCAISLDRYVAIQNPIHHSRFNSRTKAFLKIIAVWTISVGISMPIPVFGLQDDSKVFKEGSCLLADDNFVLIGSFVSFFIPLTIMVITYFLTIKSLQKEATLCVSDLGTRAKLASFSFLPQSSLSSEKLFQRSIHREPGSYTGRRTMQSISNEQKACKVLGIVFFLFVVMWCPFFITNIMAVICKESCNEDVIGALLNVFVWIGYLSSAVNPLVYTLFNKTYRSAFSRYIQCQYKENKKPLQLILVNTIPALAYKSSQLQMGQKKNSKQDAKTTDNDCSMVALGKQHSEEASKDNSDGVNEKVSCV
Chain of Muscarinic acetylcholine receptor M1 (Homo sapiens) (P11229 whole entry, looked up): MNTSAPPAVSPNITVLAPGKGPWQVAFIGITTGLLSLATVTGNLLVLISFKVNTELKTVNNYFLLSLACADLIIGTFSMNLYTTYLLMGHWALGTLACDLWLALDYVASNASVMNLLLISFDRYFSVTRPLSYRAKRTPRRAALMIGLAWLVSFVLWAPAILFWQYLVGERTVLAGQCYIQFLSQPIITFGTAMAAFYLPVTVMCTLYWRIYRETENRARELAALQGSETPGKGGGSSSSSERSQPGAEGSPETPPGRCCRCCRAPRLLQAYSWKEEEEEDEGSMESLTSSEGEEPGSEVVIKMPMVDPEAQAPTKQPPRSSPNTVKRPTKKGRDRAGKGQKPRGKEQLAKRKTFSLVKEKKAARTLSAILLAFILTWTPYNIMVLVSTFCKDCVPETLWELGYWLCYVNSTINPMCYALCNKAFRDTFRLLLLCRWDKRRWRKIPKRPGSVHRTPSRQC

Row | Structure (SMILES) | Potency [1] | Potency [2] | Potency [3] | Potency [4] | Potency [5] | Potency [6] | Potency [7] | Potency [8] | Potency [9] | Potency [10] | Potency [11] | Potency [12] | Potency [13] | Potency [14] | Potency [15] | Potency [16] | Potency [17] | Potency [18] | Potency [19] | Potency [20]
1 | O=C1C(O)=C(O)C(=O)C(O)=C1O | inactive | inactive | inactive | inactive | inactive | inactive | inactive | inactive | inactive | inactive | inactive | 47.7 nM (active) | inactive | inactive | inactive | inactive | inactive | inactive | inactive | inactive
2 | Cc1ccc(S(=O)(=O)NC2CCCCC2)cc1 | inactive | inactive | inactive | inactive | inactive | inactive | inactive | inactive | inactive | inactive | inactive | inactive | inactive | inactive | inactive | inactive | inactive | inactive | inactive | inactive
3 | C=C(C)C(=O)OCCC[Si](Cl)(Cl)Cl | inactive | inactive | inactive | inactive | inactive | inactive | inactive | inactive | inactive | inactive | inactive | inactive | inactive | inactive | inactive | inactive |  | inactive | inactive | inactive
4 | CCCCCCCCCCCCCCCC[N+](C)(C)CC | 54.6 µM (active) | inactive | 13.8 µM (active) | inactive | inactive | inactive | 45.9 µM (active) and inactive | inactive | inactive | inactive | 13.3 µM (active) and 11.6 µM (active) | 43800 nM (active) | 422 nM (active) and 65 nM (active) | inactive |  |  | inactive |  | inactive | inactive
5 | c1cnccn1 | inactive | inactive | inactive | inactive | inactive | inactive | inactive | inactive | inactive | inactive | inactive | inactive | inactive | inactive | inactive | inactive | inactive |  | inactive | inactive
6 | CCCC(=O)c1ccccc1 | inactive | inactive | inactive | inactive | inactive | inactive | inactive | inactive | inactive | inactive | inactive | inactive | inactive | inactive | inactive | inactive | inactive |  | inactive | inactive
7 | CCCCCOC(C)=O | inactive | 68.6 µM (active) | inactive |  |  |  | inactive |  | inactive |  | inactive | inactive | inactive | inactive | inactive | inactive | inactive | inactive | inactive | inactive
8 | O=C(Oc1ccccc1)c1ccccc1 | inactive | inactive | inactive |  |  |  | inactive | inactive | inactive |  | inactive | 55 µM (active) and inactive | inactive | inactive | inactive |  | inactive | inactive | inactive | inactive
9 | COc1cc(CCC(C)=O)ccc1O | inactive | inactive | inactive | inactive | inactive | inactive | inactive | inactive | inactive | inactive | 3.75 µM (active) | inactive | inactive | inactive | inactive | inactive | inactive | inactive | inactive | inactive
10 | CC(=O)O[C@H](CC(=O)[O-])C[N+](C)(C)C | inactive | inactive | inactive | inactive | inactive |  | inactive | inactive | inactive |  | inactive | inactive | inactive |  | inactive | inactive |  |  |  | inactive
11 | COC(=O)c1cc(Cl)ccc1OC | inactive | inactive | inactive | inactive | inactive |  | inactive | inactive | inactive | inactive | inactive | inactive | inactive | inactive | inactive | inactive | inactive | inactive | inactive | inactive
12 | CCCCC/C=C/C=C/C=O | inactive | 61.1 µM (active) | inactive | inactive | inactive | inactive | inactive | inactive | inactive |  | inactive | inactive | inactive | inactive | inactive | inactive | inactive | inactive | inactive | inactive
13 | CC1=C(C=O)C(C)(C)CC=C1 | inactive | inactive | inactive | inactive | inactive | inactive | inactive | inactive | inactive |  | inactive | inactive | inactive |  | inactive | inactive | inactive | inactive | inactive | 
14 | Oc1ccc(OCc2ccccc2)cc1 | inactive | 8.45 µM (active) | inactive | inactive | inactive | inactive | inactive |  | inactive | inactive |  |  |  |  | inactive |  | inactive | inactive | inactive | inactive

Source: PubChem BioAssay (Tox21)
